We go through 17 compounds from PubChem BioAssay.

The nature of assay [1]: inhibitors of mutant huntingtin aggregation, primary screen, imaging, exon1htt(103Q)mCFP cells, high-content imaging (AID 483;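 active = visual image review flags a hit and inhibition of aggregation exceeds 20%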;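 note: compound exposure lasted 3 days before fixation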;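 for nuclei count: percent of the per-plate median nuclei count of sample wells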). To be noted: exon1htt(103Q)mCFP cell line, aggregate imaging, at 2 µM; inhibition of aggregation: stronger effect = higher value; nuclei count: measured here: cell count, toxicity.
Assay [2] in a line: inhibitors of E-selectin induction by TNFa, primary screen, imaging, HUVEC, immunofluorescence, MLSMR starter and 10KST1 sets (AID 487;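 active = visually confirmed hit in the image check and inhibition above 20%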;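 for inhibition: signal is fraction of cell area covered by stained E-selectin grains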;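 for nuclei count: 100% = median nuclei count of all wells on the same plate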). To be noted: HUVEC TNFalpha-induced E-selectin immunofluorescence imaging, at 2 µM; inhibition: stronger effect = higher value; nuclei count: measured here: cell number, toxicity.
Assay [3] is described as follows: DUSP6 inhibitors restoring Erk phosphorylation by chemical complementation, primary imaging in DUSP6-transfected HeLa (AID 609;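 active = compounds giving at least 50% inhibition in the cell-based MKP-3 phosphatase rescue imaging test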;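 for inhibition: phospho-Erk level distribution per well compared with pooled transfected vehicle control wells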). To be noted: HeLa MKP-3 transfected, phospho-Erk imaging KS statistic, at 10 µM.
In assay [4] the target is Dual specificity protein phosphatase 6 (Homo sapiens) (UniProt Q16828). The description is as above. To be noted: HeLa MKP-3 transfected, phospho-Erk imaging KS statistic, at 10 µM, stronger effect = higher value.
Assay [5] addresses Voltage-gated potassium channel subunit beta-2 (Rattus norvegicus) (UniProt P62483). Kind of assay: KvBeta enzyme negative modulators, primary screen, biochemical, NADPH fluorescence (AID 622;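 active = fluorescence slope higher than the sample average by over 3 SD, cut at about -0.22 in these data, passing the limit was not always enough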;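 note: slope of raw intensity against log time taken from 70 to 1610 s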). To be noted: recombinant KvBeta, 4-cyanobenzaldehyde reduction, at 10 µM, stronger effect = higher value.
The target is the same in assay [6]. Kind of assay: KvBeta positive modulators, primary screen, biochemical, NADPH fluorescence (AID 623;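 active = NADPH fluorescence slope more negative than the mean of all samples by about 3 SD, 99.7% confidence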;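 note: fluorescence intensity change per second fitted from 20 to 320 s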). To be noted: Recombinant KvBeta, NADPH fluorescence decrease slope, 10 min; at 10 µM; stronger effect = lower value.
Assay [7] addresses Alpha-2C adrenergic receptor (Homo sapiens) (UniProt P18825). Kind of assay: modulators of alpha2C/GIRK thallium flux, primary screen, cell-based, HEK293 alpha2C/GIRK1/2 (AID 624;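 active = fluorescence slope after compound addition differing from the mean of all screened samples at 99.7% confidence, in either direction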;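 note: slope of fluorescence ratio to pre-addition baseline per second over 15 to 24 s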). The following applies: thallium flux BTC fluorescence, at 10 µM, actives lie on both sides.
The nature of assay [8]: inhibitors of larval lipid processing in zebrafish, primary screen, whole organism, PED6 fluorescence, gall bladder and intestine (AID 686;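 active = a full or partial loss of lipid-probe fluorescence in the fish gall bladder, intestine or both, judged by eye; inactive = no fluorescence loss, or compound toxic to the fish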;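 note: larvae 5 to 7 days old with five fish per well; signal comes from phospholipase A2 cleavage of quenched PED6 carried via bile; overnight exposure to compound and PED6 before scoring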). To be noted: Zebrafish larvae PED6 lipid processing, fluorescence scoring.
Assay [9] can be described thus: inhibitors of Chlamydomonas gravitaxis, primary screen, whole organism, Chlamydomonas reinhardtii, WT vs cilia-less mutant, absorbance, 96-well (AID 463189).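 Note: 0% = wild type cc124 cells in DMSO and 100% = ciliumless bld1 mutant cells.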 The following applies: OD600 absorbance, 2 days, at 10 µM, stronger effect = higher value.
Assay [10] in a line: inhibitors of Sendai virus-induced IRF3 signaling, primary screen, TLR/RLR signaling modifier project, cell-based, Sendai virus stimulus, luciferase, 10K MLSCN set (AID 602276;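 active = inhibition at or above 50% at 10 µM; inactive = inhibition below 50%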;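 note: firefly luciferase from ISG56 promoter only with Renilla not read in this screen; 0% = Sendai virus plus DMSO and 100% = medium plus DMSO without virus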). To be noted: HEK293 RL24 IRF3 luciferase reporter, at 10 µM, stronger effect = higher value. (In a reporter assay the amount or activity of a reporter protein is the signal.)
A short description of assay [11]: inhibitors of poly I:C-induced TLR3 signaling, primary screen, cell-based, poly I:C stimulus, luciferase, 10K MLSCN set (AID 602277;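 active = inhibition of the reporter signal at or above 50%; inactive = inhibition below 50%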). The following applies: HEK293-TLR3 RL24 IRF3 luciferase reporter, at 10 µM, stronger effect = higher value.
Assay [12] addresses Muscarinic acetylcholine receptor M4 (Homo sapiens) (UniProt P08173). Kind of assay: compounds altering M4/GIRK thallium flux, either direction, primary screen, M4 allosteric agonist project, cell-based, HEK293 M4/GIRK, BTC-AM (AID 625;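 active = fluorescence slope after compound addition differing from the mean of all tested samples at 99.7% confidence, mostly higher but some lower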;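 note: thallium influx through GIRK channels coupled to M4 in HEK293 cells with BTC-AM dye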). The following applies: at 10 µM, actives lie on both sides.
[13] abbreviates: measured here: cell density z-score.
Where [14] appears, read: measured here: nuclear c-Myc green intensity z-score.
Setting [15] is: measured here: nuclear pErk red intensity z-score, stronger effect = higher value.

Molecules are shown by their SMILES. Several values for one entry are separate records, joined by “and”; a condition that tells them apart may be missing. Equal entries are not always repeated. Activity calls are given as the source filed them.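 Rule for the calls, unless noted: active = inhibition at or above 50% relative to wild type and mutant plate controls; inactive = inhibition below 50%.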

Chain of Dual specificity protein phosphatase 6 (Homo sapiens) (Q16828 whole entry, looked up): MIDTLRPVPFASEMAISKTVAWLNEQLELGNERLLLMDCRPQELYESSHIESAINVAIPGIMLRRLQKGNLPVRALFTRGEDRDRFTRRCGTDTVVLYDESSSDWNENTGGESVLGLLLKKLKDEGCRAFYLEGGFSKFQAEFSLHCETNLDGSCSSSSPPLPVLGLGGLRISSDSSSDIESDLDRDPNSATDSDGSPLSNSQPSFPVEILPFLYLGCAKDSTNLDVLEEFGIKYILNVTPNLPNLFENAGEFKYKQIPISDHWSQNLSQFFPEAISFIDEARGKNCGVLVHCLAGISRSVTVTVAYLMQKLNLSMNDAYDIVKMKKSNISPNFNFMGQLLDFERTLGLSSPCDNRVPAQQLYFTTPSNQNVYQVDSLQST
Chain of Voltage-gated potassium channel subunit beta-2 (Rattus norvegicus) (P62483 whole entry, looked up): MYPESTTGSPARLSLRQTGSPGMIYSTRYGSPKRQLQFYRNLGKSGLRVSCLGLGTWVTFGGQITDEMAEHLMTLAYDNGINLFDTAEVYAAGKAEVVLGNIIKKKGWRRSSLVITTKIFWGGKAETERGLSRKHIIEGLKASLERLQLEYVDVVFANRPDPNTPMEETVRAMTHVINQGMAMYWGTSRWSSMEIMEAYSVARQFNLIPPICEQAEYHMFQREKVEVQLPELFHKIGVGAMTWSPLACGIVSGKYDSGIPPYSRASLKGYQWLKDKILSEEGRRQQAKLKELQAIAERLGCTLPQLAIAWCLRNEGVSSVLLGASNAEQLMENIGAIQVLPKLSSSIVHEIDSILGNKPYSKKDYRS
Chain of Alpha-2C adrenergic receptor (Homo sapiens) (P18825 whole entry, looked up): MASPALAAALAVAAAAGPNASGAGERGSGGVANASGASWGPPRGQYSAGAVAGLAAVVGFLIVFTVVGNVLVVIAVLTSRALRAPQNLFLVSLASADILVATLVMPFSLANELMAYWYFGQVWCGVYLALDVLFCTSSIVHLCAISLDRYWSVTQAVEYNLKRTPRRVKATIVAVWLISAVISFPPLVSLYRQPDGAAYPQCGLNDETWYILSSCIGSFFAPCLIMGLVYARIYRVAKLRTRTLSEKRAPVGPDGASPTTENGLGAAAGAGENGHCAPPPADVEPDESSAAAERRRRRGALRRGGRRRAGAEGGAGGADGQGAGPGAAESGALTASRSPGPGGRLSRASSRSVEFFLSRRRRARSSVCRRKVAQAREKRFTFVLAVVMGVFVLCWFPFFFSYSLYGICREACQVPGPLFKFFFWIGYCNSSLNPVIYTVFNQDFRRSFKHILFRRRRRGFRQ
Chain of Muscarinic acetylcholine receptor M4 (Homo sapiens) (P08173 whole entry, looked up): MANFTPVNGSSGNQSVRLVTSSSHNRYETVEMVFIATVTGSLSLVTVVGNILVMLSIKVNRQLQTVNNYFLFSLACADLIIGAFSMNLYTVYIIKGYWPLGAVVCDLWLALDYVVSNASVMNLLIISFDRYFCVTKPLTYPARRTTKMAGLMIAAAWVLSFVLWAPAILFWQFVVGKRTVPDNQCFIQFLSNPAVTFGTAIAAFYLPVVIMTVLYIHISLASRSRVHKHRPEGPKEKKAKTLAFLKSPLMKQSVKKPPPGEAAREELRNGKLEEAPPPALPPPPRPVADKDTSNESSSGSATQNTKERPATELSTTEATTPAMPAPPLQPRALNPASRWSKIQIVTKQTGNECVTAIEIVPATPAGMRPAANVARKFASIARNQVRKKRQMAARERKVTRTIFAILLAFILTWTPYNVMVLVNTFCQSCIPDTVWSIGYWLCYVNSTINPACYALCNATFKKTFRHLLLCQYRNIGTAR

For the compound `O=C(COc1ccc2ccccc2c1)N1CCN(C2CCN(Cc3ccccc3)CC2)CC1`, the inhibition of aggregation in [1] was 2.5% (inactive). The values for the nuclei count in assay [1] and in assay [2] were 75.6% and 138%, respectively. Further, the inhibition was -123% (inactive) in [2]; 1.04% (inactive) in assay [4]; 64.5% (active) in assay [9]; 8.43% (inactive) in assay [10]; -13.3% (inactive) in assay [11]. In addition, the z-score in assay [3] (setting [13]) was 0.592; in assay [3] (setting [14]), -1.17; in [3] (setting [15]) it was 0.865. Also, the fluorescence slope in assay [5] is -0.309 (inactive). In addition, in [6], the NADPH fluorescence slope is 1.5e-05 (inactive). Further, the slope in assay [7] is 0.00353 (inactive). In [8], the compound was classed as inactive.
For `Cn1c(O)c(C(=O)c2ccccc2Cl)c(=O)n(C)c1=O`, the values for the inhibition in assay [2], in [4] and in assay [9] were 35.3% (inactive), 5.57% (inactive) and 9.5% (inactive), respectively. Besides, in [2], the nuclei count was determined as 79.3%. The values for the z-score in [3] (setting [13]), in [3] (setting [14]) and in [3] (setting [15]) were -0.324, 0.445 and 0.96, respectively. Further, the fluorescence slope was -0.47 (inactive) in [5] and 0.00543 (inactive) in assay [12]. The NADPH fluorescence slope in assay [6] is -3.4e-05 (inactive). The compound was called inactive in assay [8].
On to `C[C@]12CCC(=O)C=C1CC[C@@H]1[C@@H]2CC[C@]2(C)C(=O)CC[C@@H]12`, for which the inhibition of aggregation in [1] was 16.3% (inactive). The nuclei count in [1] worked out at 88.1%; in [2], 117%. In addition, the inhibition is -105% (inactive) in assay [2]; 11.3% (inactive) in assay [4]; 3.25% (inactive) and 26.7% (inactive) in assay [9]; 5% (inactive) in [10]; 31.7% (inactive) in assay [11]. For the same compound, the z-score is -1.04 in assay [3] (setting [13]), -1.5 in assay [3] (setting [14]) and 2.67 in assay [3] (setting [15]). Besides, in assay [5], the fluorescence slope is -0.41 (inactive). Moreover, in assay [6], the NADPH fluorescence slope is 2.5e-05 (inactive). Moreover, the slope in [7] was 0.00365 (inactive). For the same compound, the result in [8] was inactive.
Turning to `O=C(CCCN1CCC2(CC1)C(=O)N(CCc1ccc(N=C=S)cc1)CN2c1ccccc1)c1ccc(F)cc1`, in assay [9], the inhibition is 2.53% (inactive).
As for `C[C@]12N[C@H](Cc3ccccc31)c1ccccc12`, the inhibition in [9] is -0.308% (inactive).
Turning to `C[N+]1(C)C2CC(OC(=O)[C@H](CO)c3ccccc3)CC1C1OC12` (stereo partly specified), the inhibition in [9] was -8.63% (inactive) and 9.74% (inactive).
Consider `CCCN1CCC[C@@H](c2cccc(O)c2)C1`, for which the inhibition in assay [9] was 0.338% (inactive).
Consider `O=c1[nH]c2ccccc2n1CCCN1CCC(n2c(=O)[nH]c3cc(Cl)ccc32)CC1`, for which, in [1], the inhibition of aggregation was 13.3% (inactive). Moreover, the values for the nuclei count in assay [1] and in assay [2] were 79.8% and 120%, respectively. Further, the inhibition in assay [2] is -81.4% (inactive); in assay [4], 12.4% (inactive); in assay [9] it was 2.96% (inactive) and 11.3% (inactive); in assay [10] it was 7.67% (inactive); in [11] it was 18.2% (inactive). Besides, the z-score in assay [3] (setting [13]) was -1.29; in assay [3] (setting [14]), 0.926; in assay [3] (setting [15]) it was 0.563. In addition, in assay [5], the fluorescence slope was -0.455 (inactive). Further, in [6], the NADPH fluorescence slope was -4.5e-05 (inactive). Moreover, the slope in assay [7] is 0.00301 (inactive).
As for `Cc1ccc(S(=O)(=O)N[C@@H](CCCCN)C(=O)CCl)cc1`, the inhibition in [9] is 5.31% (inactive).
For `CC[C@@H](CO)NC(=O)[C@@H]1C=C2c3cccc4[nH]cc(c34)C[C@H]2N(C)C1`, the inhibition in assay [9] was -0.368% (inactive).
In the case of `O=C(OC1CCN(CCCl)CC1)C(c1ccccc1)c1ccccc1`, in [9], the inhibition is -11.2% (inactive).
Consider `CC[C@@H]1C(=O)OC[C@@H]1Cc1cncn1C`, for which the inhibition of aggregation in assay [1] was 8.3% (inactive) and -13.2% (inactive). Moreover, the nuclei count in assay [1] was 112% and 101%; in [2], 122% and 127%. The inhibition is -46.3% (inactive) and -64.9% (inactive) in [2]; 11.3% [cells stimulated with TPA for 15 min] (inactive) and 10.2% [cells stimulated with TPA for 15 min] (inactive) in [4]; 18.4% (inactive) and -3.13% (inactive) in assay [10]; 19% (inactive) and 27% (inactive) in assay [11]. The z-score was 0.654 and -2.12 in assay [3] (measured here: cell density z-score, cells stimulated with TPA for 15 min); -1.14 and -0.253 in assay [3] (measured here: nuclear c-Myc green intensity z-score, cells stimulated with TPA for 15 min); 0.525 and 1.62 in assay [3] (measured here: nuclear pErk red intensity z-score, stronger effect = higher value, cells stimulated with TPA for 15 min). Moreover, the fluorescence slope in assay [5] is -0.572 (inactive) and -0.488 (inactive). Moreover, the NADPH fluorescence slope in assay [6] is 7.3e-06 (inactive) and -6e-05 (inactive). The outcome in assay [8] was “inactive [screened at 20 µM (by protocol)]”.
As to `O=P(c1ccccc1)(c1ccccc1)N1CCCCC1`, the figures for the inhibition in assay [2], in [4] and in assay [9] were -13.6% (inactive), 18.9% (inactive) and -7.33% (inactive), respectively. Further, the nuclei count in [2] was determined as 99.1%. Further, the z-score in assay [3] (setting [13]) is -0.682; in assay [3] (setting [14]), -0.604; in assay [3] (setting [15]) it was -1.11. Moreover, the fluorescence slope in [5] is -0.396 (inactive); in [12], 0.00417 (inactive). Also, in assay [6], the NADPH fluorescence slope was 1.4e-05 (inactive). Moreover, the call in assay [8] was inactive.
Regarding `CN(C)[C@@H]1C(=O)C(C(N)=O)=C(O)[C@@]2(O)C(=O)C3=C(O)c4c(O)cccc4[C@@](C)(O)[C@H]3[C@H](O)[C@@H]12`, in assay [1], the inhibition of aggregation was 62.6% (active). In addition, the nuclei count in assay [1] was found to be 102%; in assay [2] it was 123%. In addition, the inhibition in assay [2] is -42.6% (inactive); in assay [4], 8% (inactive); in assay [9], 12% (inactive); in assay [10], -6.24% (inactive); in assay [11] it was 5.5% (inactive). Further, the z-score in assay [3] (setting [13]) was 1.9; in assay [3] (setting [14]) it was -1.29; in assay [3] (setting [15]) it was -0.511. For the same compound, the fluorescence slope in assay [5] is -0.459 (inactive). Moreover, in assay [6], the NADPH fluorescence slope is -9.9e-05 (inactive). Besides, in [7], the slope was 0.00569 (inactive). In addition, in assay [8], the outcome was inactive.
As for `O=C1CC[C@@]2(O)[C@H]3Cc4ccc(O)c5c4[C@@]2(CCN3CC2CC2)[C@H]1O5`, the inhibition in [2] is -64.2% (inactive); in [4], 11.3% (inactive); in assay [9] it was 17.1% (inactive); in assay [10] it was 10.3% (inactive); in assay [11], 48.8% (inactive). Moreover, the nuclei count in assay [2] came to 120%. Moreover, the z-score in assay [3] (setting [13]) turned out to be 1.03; in [3] (setting [14]), 0.419; in [3] (setting [15]), 0.423. In assay [5], the fluorescence slope is -0.463 (inactive). In addition, the NADPH fluorescence slope in [6] is -9.1e-06 (inactive). The slope in assay [7] is 0.0048 (inactive). The compound was classed as inactive in assay [8].
`Cc1cccc(C)c1NC1=NCCCS1`: in assay [9], the inhibition was 6.94% (inactive).
As for `CCCN(CCC)[C@H]1CCc2c(F)ccc(O)c2C1`, the inhibition in assay [9] was -6.79% (inactive).

The inhibition is the change of the read-out against control, counted positive when it falls.
